From PubChem BioAssay
Sfp inh = inhibitors of Bacillus subtilis Sfp phosphopantetheinyl transferase. Q9F4F7. Potency, µM, for the others: largest response in the series, negative = inhibition, most hits filed as inhibitors. 310,000 compounds, 3.5% hits. Biochemical Sfp PPTase activity, qHTS;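 note: the enzyme is Sfp with the accession as filed and its product quenches rhodamine fluorescence; 0% = enzyme reaction without inhibitor and -100% = no enzyme wells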
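Fluorescence-quenching assay: 15 nM Sfp-PPTase preincubated 15 min at room temperature with compound, then 5 uM rhodamine-CoA and 12.5 uM BHQ-2-labelled YbbR peptide added. Fluorescence (ex 525/em 598 nm) read at start and after 30 min; difference gives rate.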
JMJD2A Tudor = inhibitors of human JMJD2A Tudor domain | 390,000 compounds, 4.4% hits | Potency, µM (top dose mostly 114 µM), without a hit: at the top dose activity change, negative = inhibition, actives largely listed as inhibitors | AlphaScreen JMJD2A-Tudor / H3K4me3 peptide binding; note: % is set by controls: 0 for no effect and ±100 for the full control effect; nearly all actives have a fitted effect of over 50% in size
HP1b chromo inh = blocks HP1-beta chromodomain binding to methylated histone tails | AID 540317 | AlphaScreen HP1-beta / biotin-H3K9me3 peptide binding | Potency, µM (highest dose often 114 µM), for inactives: top-dose activity change, negative = inhibition, actives largely listed as inhibitors | 390,000 compounds, 0.56% hits; note: nearly all actives have a fitted effect of over 70% in size
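HP1-beta protein (50 nM final) preincubated 30 min at room temperature with biotinylated H3(1-18)K9me3 peptide (50 nM) in PBS pH 7.4, 0.01% Tween-20, then compound added for 30 min. AlphaScreen streptavidin donor/nickel chelate acceptor beads (10 ug/mL final), 30 min dark, luminescence read.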
BAZ2B inh = BAZ2B (human) inhibition; Potency, µM (top dose mostly 114 µM), inactives show at the top dose activity change, negative = inhibition, most hits filed as inhibitors; Q9UIF8; 360,000 compounds, 4.4% hits; AlphaScreen BAZ2B-H3K14Ac peptide displacement; note: % is set by controls: 0 for no effect and ±100 for the full control effect; nearly all actives have a fitted effect of over 60% in size
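AlphaScreen displacement: compounds (up to 110uM) incubated 30 min at room temperature with a preformed 50 nM BAZ2B/50 nM biotinylated H3K14Ac peptide complex in PBS pH 7.4 with Tween-20. Donor and acceptor beads at 10 ug/mL final added, 20 min light-protected before reading.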
12-LOX inh = ALOX12 (human) lipoxygenase inhibition | P18054 | purified 12hLO, xylenol orange hydroperoxide absorbance | Potency, µM (highest dose often 108 µM), for inactives: at the highest dose activity change, negative = inhibition, usual class: inhibitors | 580,000 compounds, 1.1% hits; note: % is set by controls: 0 for no effect and ±100 for the full control effect
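Purified human 12hLO (150 nM final) in 25 mM Hepes, 0.01% Triton X-100, pH 7.0 was preincubated 15 min at room temperature with compound. Then 40 uM arachidonic acid was added, 30 min. Hydroperoxide was read by Fe-XO absorbance ratio 573/405 nm.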
G9a inh = inhibitors of human histone lysine methyltransferase G9a; 350,000 compounds, 8.8% hits; Q96KQ7; AID 504332; Potency, µM (top dose mostly 102 µM), for inactives: at the highest dose activity, negative = inhibition, actives largely listed as inhibitors; G9a H3K9 monomethylation, AlphaScreen, 2 h; note: % is set by controls: 0 for no effect and ±100 for the full control effect; nearly all actives have a fitted effect of over 75% in size
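Quantitative HTS format: methyltransferase activity on a biotin-tagged H3K9 peptide is measured by AlphaScreen, using a rabbit anti-monomethyl-H3K9 antibody with streptavidin donor and anti-IgG acceptor beads. Final levels are 20 nM enzyme, 500 nM peptide, 20 uM SAM; 2 h RT.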
* marks the source's active call; other numbers are inactive results; i = inactive; ? = inconclusive; · = no result shown; ! = not active in a repeat; [ ] = remark or other dose. Hits are enriched below; roughly 8.7% of the tested compounds scored in any of these assays. Calls come from the whole dose curve; as a rule, active = well fitted curve in the direction sought with a large enough effect; inconclusive = small, poorly fitted or top-dose-only effect, or another doubt; inactive = no such curve, though single readings can be large; an effect the other way counts as inactive or inconclusive. Potency is the fitted concentration of half-maximal effect.

SMILES | Sfp inh | JMJD2A Tudor | HP1b chromo inh | BAZ2B inh | 12-LOX inh | G9a inh
Cc1cc(=O)n2c(C(=O)Nc3ccc(F)c(Cl)c3)c(C(=O)Nc3cccc(C)c3C)sc2n1 | · | -22.2% | -11.7% | -1.3% | ? | 11.2µM*
Cc1nccn1CC(=O)c1ccc(O)c(O)c1 | · | 20µM* | 19.9% | 56.2µM* | -17.1% | 9.8%[0.501 µM]
Cc1ccc(C)c(C(O)Cn2ccn3nc(-c4cccc(Br)c4)cc3c2=O)c1 (stereo unspecified) | · | · | · | · | -2.1% | ·
CN(C)c1ccc(NC(=O)c2cccc(N3C(=O)C4C5C=CC(C5)C4C3=O)c2)cc1 (stereo unspecified) | 14.4% | -24.8% | -20.1% | -33.8% | ? | 10µM*
Cn1c(N)c(C(=O)COC(=O)CSc2cccc3cccc(Cl)c23)c(=O)n(C)c1=O | 11.6% | 50.1µM* | -10.6% | ? | 0.7% | ·
CC(C)CCN1CC[C@H](c2nc3ccccc3[nH]2)C1 | · | · | · | · | 77.6%[176 µM] | ·
COc1ccc(N2CCN(C(=O)c3ccc(-n4nc(C)cc4C)cc3)CC2)cc1 | -2.4% | -29.9% | -2.3% | -11.1% | -12.3% | ?
CCOC(=O)N1CCC(N2C(=O)c3ccccc3C2Nc2cccnc2)CC1 (stereo unspecified) | 0.4% | -9.0% | 37.7% | 2.2% | -2.2% | ?
COc1ccc(C(=O)N/C(=C\c2cc(OC)c(OC)cc2[N+](=O)[O-])C(=O)NCC(=O)O)cc1 | 2.2% | -9.7% | 21.1% | -8.3% | -3.8% | ·
O=S1(=O)CCC(NC(=S)NCCNC(=S)NC2CCS(=O)(=O)C2)C1 (stereo unspecified) | ? | -10.1% | 39.4% | 8.9% | -0.6% | 50.1µM*
Cn1cccc1C(=O)NCc1ccc(Cl)cc1 | 9.3% | -35.3% | -26.3% | ? | 4.9% | 44.7µM*
O=C(NCc1ccc2c(c1)OCO2)c1ccc(N2CCCCCC2)c([N+](=O)[O-])c1 | 14.4% | ? | ? | ? | -24.4% | 35.5µM*
COCCNC(=S)N(CCc1c(C)[nH]c2ccc(F)cc12)Cc1cccnc1 | 0.8% | ? | 3.1% | ? | 0.0% | 39.8%[0.501 µM]
COc1ccc(OC)c(COC(=O)c2cc(OC)ccc2Br)c1 | · | · | · | · | 1.4% | ·
Cc1ccc(-n2nc(C)c(/C=N/n3c(C)n[nH]c3=S)c2Cl)cc1 | 6.3% | -19.7% | 30.4% | 6.8% | -12.6% | 3.16µM*
COc1ccc(CCNC(=O)c2ccc3c(c2)CCC(=O)N3)cc1OC | · | · | · | · | -21.1% | ·
O=c1[nH]c(-c2ccccc2)nc(CN2CCCCC2)c1O | · | ? | ? | · | -9.4% | ·
CCOc1ccccc1C(=O)Nc1nn[nH]n1 | 23.3% | 56.2µM* | ? | 50.1µM* | ? | 25.1µM*
CC1(C)Cc2nc3sc(C(=O)O)c(N)c3cc2CS1 | -23.4% | · | · | · | · | 50.1µM*
C=CCn1c(O)c(N=NC(=O)c2ccccc2NS(=O)(=O)c2cccs2)c2ccccc21 | -3.1% | -19.2% | 14.9% | 25.2% | -20.0% | 44.7µM*
CC(Oc1ccc(F)cc1)C(=O)Nc1cccc(-c2nn[nH]n2)c1 (stereo unspecified) | 31.6µM* | -22.7% | -0.4% | -17.1% | ? | 25.1µM*
Cc1ccc(NC(=O)Cc2nn(C)c(=O)c3ccccc23)cc1C | · | · | · | · | 1.7% | ·
COc1ccc(NC(=O)CSC2=C(C#N)C(c3ccco3)C3=C(CCCC3=O)N2)c(OC)c1 (stereo unspecified) | ? | -27.7% | -9.2% | 79.4µM* | 17.8µM* | 44.7µM*
Cc1cccc(C)c1NC(=O)CSc1nnc(-c2ccco2)c(-c2ccco2)n1 | 11.2µM* | 25.1µM* | 50.1µM* | 2.51µM* | · | 18.5%[0.501 µM]
O=C(COC(=O)Cn1cnc2ccccc2c1=O)NCCC1=CCCCC1 | 5.9% | -16.3% | 23.2% | 4.7% | -5.8% | 11.2µM*
SMILES | Sfp inh | JMJD2A Tudor | HP1b chromo inh | BAZ2B inh | 12-LOX inh | G9a inh
Cc1cc2n(n1)SC(Nc1ccccc1)N2 (stereo unspecified) | -21.6% | 7.94µM* | ? | -33.4% | 14.1µM* | 1.78µM*
O=C(NCc1ccc(Cl)cc1)c1ccc(Br)o1 | -5.7% | -23.2% | 22.3% | 11.4% | -11.9% | 17.8µM*!
NC(=O)C1CCN(C(=O)/C=C/c2ccco2)CC1 | ? | -16.1% | 6.2% | 7.6% | 0.9% | 8.91µM*
COc1ccc(S(=O)(=O)N(C)c2ccc(C(N)=O)cc2)cc1 | 12.0% | -3.7% | 21.0% | 2.0% | -14.5% | -2.1%[59 µM]
O=C(CCC(=O)N(CC(=O)NC1CCCC1)Cc1ccc2c(c1)OCO2)Nc1nccs1 | -2.5% | · | · | -0.8% | 5.1% | 5.6%
COC(=O)/C=C1\SC(=NC(=O)c2ccc(C)cc2)NC1=O | 35.5µM* | -18.8% | 17.2% | ? | ? | 28.2µM*
COc1cc(Cl)c(C)cc1NC(=O)c1cc(=O)n2c(nc3ccccc32)s1 | · | · | · | · | 44.7µM* | ·
Cc1ccc2c(c1)c1c3n2CCCN(Cc2ccccc2)C3CCC1 (stereo unspecified) | -3.7% | ? | ? | 10µM* | 5.1% | 12.6µM*
COCCNC(=O)C(NC(=O)c1ccccc1Cl)C1CCN(C(=O)c2ccccc2)CC1 (stereo unspecified) | · | · | · | · | 30.8% | ·
O=C(O)c1ccn[nH]1 | · | 44.7µM* | -1.8% | · | · | ·
O=C(Nc1ccccc1)c1ccc2c(O)c(S(=O)(=O)c3ccc(Cl)cc3)c(=O)[nH]c2c1 | · | -31.9% | 6.8% | ? | -25.1% | -48.2%[59 µM]
CCOc1ccc(CNC(=O)c2cccc(NC(=O)N3CCSc4ncccc43)c2)cc1 | · | -11.7% | 25.6% | -22.4% | ? | ?
Cc1cccc(C(=O)NCc2nnc(SCC(=O)NC3=NCCS3)n2C)c1 | 3.5% | 39.8µM* | 15.9% | 4.9% | ? | -44.7%
O[C@@H]1C[C@@H](c2nc(Cc3ccc(F)cc3Cl)no2)N(Cc2ccco2)C1 | · | · | · | · | 25.1µM* | ·
COc1ccc(OC)c(CN2C[C@H]3[C@H](C2)[S+](=O)([O-])C(C)(C)C(=O)N3CCOc2ccccc2)c1 | · | · | · | · | -9.9% | ·
COc1cc(/C=C(\C#N)c2nc3ccccc3[nH]2)cc(OC)c1O | ? | ? | -35.6% | 39.8µM* | ? | 10µM*
CCCc1c(C)nc2ccccc2c1SCCC(=O)O | · | · | · | · | -39.8% | ·
CC(=O)NC(=O)COC(=O)c1ccc2ncsc2c1 | 0.2% | -15.5% | 37.8% | 7.6% | 0.0% | 56.2µM*
CN(Cc1ccc(-c2ccccc2)cc1)Cc1ccccc1Cl | · | · | · | · | 65.0%[176 µM] | ·
Cc1cc(C)cc(NC(=O)C2CCN(C(=O)c3ncn4c3COC(c3ccccc3)C4)CC2)c1 (stereo unspecified) | · | · | · | · | 14.0% | ·
CCOC(=O)c1c(NC(=S)Nc2ccc(Cl)cc2)sc2c1CCN(C)C2 | ? | ? | -17.3% | ? | ? | ?
O=C(O)/C=C/c1ccc(O)c(O)c1 | 56.2µM*! | ? | 13.0% | ? | -22.6% | 10.6µM*
